MEX-5 binding: C. elegans MEX-5 TCR-2 RNA binding activity; MEX-5/FITC-TCR2 RNA binding, fluorescence polarization; stronger effect = lower value; activity score (negative = inhibition of binding), % at 10 µM; actives 0.38% (n = 300,000);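 active = inhibition past about -25% in most replicates, and total fluorescence under double the plate's negative control median, limit read from the data; inconclusive = replicates evenly split on the limit, or fluorescence at least double controls; inactive = too little inhibition in most replicates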;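 note: 0% = DMSO and -100% = 5 µM competing unlabeled TCR2 RNA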
BCLXL inh: Bcl-xL (human) inhibition; Q07817; GST-Bcl-xL / FITC-Bim BH3 peptide fluorescence polarization; inhibition, % at 10.9 µM; actives 0.7% (n = 320,000); AID 2129;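 active = inhibition above the mean of all tested compounds plus 3 SD, cutoff set per campaign, cut at about 30% in these data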;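 note: 0% = DMSO wells and 100% = unlabeled Bim-BH3 peptide competitor; inhibitors lower millipolarization by displacing the labeled peptide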
Target sequence (Q07817 whole entry, looked up): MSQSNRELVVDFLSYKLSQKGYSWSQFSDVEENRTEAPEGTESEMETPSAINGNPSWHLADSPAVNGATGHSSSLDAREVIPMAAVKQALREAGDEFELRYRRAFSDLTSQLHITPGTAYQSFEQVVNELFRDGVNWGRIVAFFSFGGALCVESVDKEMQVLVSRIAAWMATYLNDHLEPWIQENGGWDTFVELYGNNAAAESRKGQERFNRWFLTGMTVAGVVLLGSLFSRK
MCL1-BIM inh: disrupts human MCL1 binding to BIM-BH3 peptide. GST-MCL1 / FITC-Bim-BH3 fluorescence polarization. actives 0.68% (n = 320,000). inhibition, % at 10.9 µM;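 active = inhibition above the mean inhibition of all tested compounds plus 3 SD, set per campaign, cut at about 40% in these data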;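 note: 0% = DMSO wells and 100% = unlabeled Bim-BH3 peptide control; higher means more loss of mP so more displacement of Bim peptide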
GLD-1 TGE inh: GLD-1-TGE RNA interaction inhibition (C. elegans); Q17339; purified GLD-1 + fluorescein TGE RNA, fluorescence polarization; inhibition, % at 5.96 µM; actives 0.44% (n = 320,000); AID 2280;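 active = percent inhibition above a per-plate cutoff, the plate mean of test compounds plus 3 SD, cut at about 30% in these data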;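 note: 0% = DMSO wells with GLD-1 and probe and 100% = wells lacking GLD-1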
EBV gp42 inh: blocks Epstein-Barr virus glycoprotein 42 binding; Q1HVG2; Fluorescence polarization binding assay, mP read-out; inhibition, % (tested at 21.74 µM); actives 0.42% (n = 220,000); AID 1085; in the data active = inhibition above about 50%
Target sequence (Q1HVG2 whole entry, looked up): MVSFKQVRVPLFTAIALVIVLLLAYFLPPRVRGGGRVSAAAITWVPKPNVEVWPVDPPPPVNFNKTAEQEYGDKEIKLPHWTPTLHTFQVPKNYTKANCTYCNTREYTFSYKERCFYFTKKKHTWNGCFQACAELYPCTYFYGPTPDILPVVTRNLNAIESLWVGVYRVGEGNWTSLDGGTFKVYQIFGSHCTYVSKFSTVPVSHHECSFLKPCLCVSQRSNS
Active calls of the source: *; ? = inconclusive; · = no result given. Sampled rows, rich in hits. Any-hit rate of the full collection: about 1.3%.

SMILES	MEX-5 binding	BCLXL inh	MCL1-BIM inh	GLD-1 TGE inh	EBV gp42 inh
CCc1c(C)[nH]c2ccc(OC)cc2c1=S	·	·	·	·	-30
O=C(O)C1OC(Oc2cc3oc(-c4ccccc4)cc(=O)c3c(O)c2O)C(O)C(O)C1O (centres undefined)	-60*	10	13	12	-14
Cc1ccccc1CSc1n[nH]c(NS(=O)(=O)c2ccccc2)n1	-1	3	3	-4	17
CN(C(=O)CS(=O)(=O)c1cn(CC(=O)N2CCCCC2)c2ccccc12)c1ccccc1	-2	7	3	3	·
O=C(CCc1nc2ccccc2c(=O)[nH]1)N1CCN(c2ccccc2Cl)CC1	·	·	·	8	·
O=Cc1sc([O-])nc1-[n+]1ccc2ccccc2c1	-6	47*	41*	22	13
CCOC(=O)N1CCC2(CC1)C(C#N)=C(N)Oc1n[nH]c(C)c12	-1	4	5	0	5
CC(C)CCn1c(N2CCCC2)nc2c1c(=O)n(C)c(=O)n2C	2	1	2	3	·
c1ccc(-c2ccnc3nc(N4CCN(c5ccccc5)CC4)nn23)cc1	-10	2	0	3	72*
Cc1ccc(C(=O)CSc2nc3c([nH]2)c(=O)n(C)c(=O)n3C)cc1	-30*	10	18	3	3
Cc1cccc(N2CCN(C(=O)COc3cc(=O)n(C)c4ccccc34)CC2)c1C	2	8	3	3	-4
N#CCN1CCC(c2cc(-c3ccco3)n[nH]2)CC1	-1	38*	33	29	-6
CS(=O)(=O)Oc1ccc2c(c1)O/C(=C\c1cccc([N+](=O)[O-])c1)C2=O	0	·	·	·	·
COc1ccccc1/C=c1\sc2nc(-c3ccccc3OC)nn2c1=O	·	6	-3	1	-2
O=C(Nc1nccs1)c1ccc(-c2ccc([N+](=O)[O-])cc2)o1	-43*	-8	-22	1	-37
CCOC(=O)c1c(C)[nH]c(O)c1C=Nc1ccc(Cl)cc1	-6	7	-5	5	-18
N=c1c(C(=O)NCc2ccc(F)cc2)cc2c(=O)n3ccccc3nc2n1Cc1cccnc1	?	41*	39	3	28
CCOc1cc(N2CCOCC2)c(OCC)cc1NC(=O)C(C)C	0	-1	-5	-6	-25
Cc1ccc(C)c(N2CCN(C(=O)c3ccc(N4CCCC4=O)cc3)CC2)c1	-2	130*	9	12	·
CCn1cc(C(=O)Nc2sc(C)c(C)c2C(=O)OC)cn1	-1	6	6	1	16
CCOC(=O)C1=C(C)OC(N)=C(C#N)C1c1ccc(C)s1 (centres undefined)	-2	31*	30	22	3
N#CC1=C(N)Oc2ccc3ccc(O)cc3c2C1c1ccsc1 (centres undefined)	-47*	·	·	·	161*
COc1cc2c(cc1OC)C(c1ccc(-c3cc(Cl)ccc3Cl)o1)=NCC2	-1	-1	-17	-10	-15
CC(=O)C1=C(c2cccc([N+](=O)[O-])c2)N(C(C)=O)n2c(C)nnc2S1	-47*	5	10	8	4
COc1ccccc1NC(=O)/C(C#N)=C/c1ccncc1	0	0	7	9	·
SMILES	MEX-5 binding	BCLXL inh	MCL1-BIM inh	GLD-1 TGE inh	EBV gp42 inh
Cc1ccc(C(=O)NN2C(=O)/C(=C/c3cn(C)c4ccccc34)SC2=S)cc1	·	-44	-94	-80	130*
CN(C)c1ccc(/C=N/NC(=O)c2cnc3ccccc3c2)cc1	-44*	7	4	-2	76*
CCN1CCN(CC(=O)N2N=C(c3cccs3)CC2c2ccc(OC)c(OC)c2)C(=O)C1=O (centres undefined)	-1	-1	6	7	64*
Cc1ncc(CO)c(/C=N/NC(=O)c2ccc(Br)cc2)c1O	0	11	12	15	-3
CCNC(=S)NC(=NCc1cccnc1)Nc1nc(C)cc(C)n1	11	38*	46*	13	·
CCn1c2ccccc2c2cc(NC(=O)c3coc(=O)c(Br)c3)ccc21	?	-17	-31	-13	97*
O=C(c1ccc(N2CCCC2=O)cc1)N1CCN(c2ccccc2O)CC1	·	1	1	2	·
Cc1ccc(S(=O)(=O)N(Cc2ccc(C(F)(F)F)cc2)C(=O)N2CCN(C)CC2)cc1	0	4	2	8	·
N=c1c(C(=O)NC2CCCCC2)cc2c(=O)n3ccccc3nc2n1Cc1cccnc1	-35*	8	7	2	·
COc1ccc(N2CC(C(=O)NCCc3ccc(Cl)cc3)CC2=O)cc1 (centres undefined)	1	2	-1	4	·
CNC(=S)N(CCc1c(C)[nH]c2ccc(OC)cc12)Cc1ccco1	0	2	7	-1	·
Cc1nnc(NC(=O)CSc2cn(CCNC(=O)c3ccccc3)c3ccccc23)s1	-1	0	-3	-5	54*
CCOC(=O)C(=O)C1=CN(Cc2ccccc2)C=C(C#N)C1	1	43*	47*	25	·
COc1cc(N2CCCC2)c(OC)cc1/C=C(/C#N)c1ccc(F)cc1	-2	-50	-59	-42	139*
COc1ccc(C(=O)Nc2nc3ccccc3[nH]2)cc1OC	-1	-1	-2	-3	-20
CCN(CC)c1ccc(/C=C(\C#N)C(=O)NCc2ccco2)cc1	·	-19	-30	-83	-97
O=C1C=C(Nc2ccccc2C(=O)O)c2ccccc2C1=O	-4	20	25	-2	0
CNS(=O)(=O)c1cc(NC(C)=O)c(C)cc1C	-1	4	13	6	-6
CCOCCCNC1=C(Cl)C(=O)c2ccccc2C1=O	-4	34*	33	-1	-30
N=C1/C(=C/c2ccc(-c3cccc(C(=O)O)c3)o2)C(=O)N=C2SC=C(c3ccccc3)N12	0	12	28	-3	67*
O=C(COc1cccnc1[N+](=O)[O-])Nc1c(Cl)cccc1Cl	·	·	·	3	·
CC1=CCC[C@@H]2[C@@](C)(CC/C(C)=C/C(=O)O)[C@H](C)CC[C@@]12C	-3	1	5	2	-3
Cc1ncc(CO)c(/C=N/NC(=O)c2cc(Br)ccc2O)c1O	-82*	5	20	0	-16
COC(=O)c1ccc(C)c(NC(=O)CCSc2ccccc2)c1	0	6	2	5	-10
CCN(CC)CCCNc1cc(C(F)(F)F)c(C#N)c2nc3ccccc3n12	-9	38*	42*	20	·
